Whole data set: some 5,800 sequences, median “enrichment r” near 0.68, cut for the highest 2% near 11. A selection follows.
T1: UNK ZnF1-6 (called full-length) (human, UniProt Q9C0B0 30-357)
T1 sequence: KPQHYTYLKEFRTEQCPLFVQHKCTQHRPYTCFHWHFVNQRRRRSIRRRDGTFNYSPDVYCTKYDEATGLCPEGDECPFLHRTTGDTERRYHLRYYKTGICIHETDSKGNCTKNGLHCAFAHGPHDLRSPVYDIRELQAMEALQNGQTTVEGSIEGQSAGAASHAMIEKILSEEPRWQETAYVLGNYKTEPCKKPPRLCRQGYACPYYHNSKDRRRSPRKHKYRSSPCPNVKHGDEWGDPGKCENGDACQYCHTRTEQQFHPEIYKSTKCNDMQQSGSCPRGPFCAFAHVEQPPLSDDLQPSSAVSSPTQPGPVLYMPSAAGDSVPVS

B1: ENSG00000124766:be:win_1851|3pUTR|ENSG00000124766|bound_else_gene|NA|bound_elsewhere_windowed (ssRNA)
RNA: GGGAGUUCUACAGUCCGACGAUCAGAGACUUGAAGGAGUCUCCCCCUUCCUGCAUCACCACCUUGGUUUUGUUUUAUUUUGCUUCUUGGUCAAGAAAGGAGGGGAGAACCCAGCGCACCCCUCCCCCCCUUUUUUUAAACGCGCAACAGAGGAUUGAGCAUCA
B2: chr9:125236489:125236593:-|3pUTR|ENSG00000044574|msi1_unk|total|mutant (ssRNA)
RNA: GGGAGUUCUACAGUCCGACGAUCUGCCGACACUGAUCUGCCCGUGCUGUAAUAUUGUAAAUACUGGACUCAGGAACUUUUGUCCGGAAAAAAUUGAAAGAACUUAAGUCUCGAAUGUAAUUGGAAUCUUCACCUCAGAGUGGACAACAGAGGAUUGAGCAUCA
B3: chr12:64128047:64128160:+|CDS|ENSG00000196935|unk|FALSE|unique (ssRNA)
RNA: GGGAGUUCUACAGUCCGACGAUCGGCAGCCUGACCAACAUCAGCCGGCACGACUCCCUCAAGAAGAUCGACAGCCCUCCCAUUAGAAGGUCCACGUCAUCAGGGCAAUACACGGGCUUCAAUGACCACAAGCCACUGGACCCACAACAGAGGAUUGAGCAUCA
B4: chr11:30010719:30012678:-|CDS|ENSG00000182255|control|control|control (ssRNA)
RNA: GGGAGUUCUACAGUCCGACGAUCUUUGCUCAAGAAAUUUCGGAGCUCUACUUCUUCUUCCCUGGGGGACAAGUCAGAGUAUCUAGAGAUGGAAGAAGGAGUUAAGGAAUCUCUGUGUGCAAAGGAGGAGAAGUGUCAGGGAAACAACAGAGGAUUGAGCAUCA
B5: chr11:101473508:101473773:-|CDS|ENSG00000137672|control|control|control (ssRNA)
RNA: GGGAGUUCUACAGUCCGACGAUCUCCUCAAAUAAUAUCUGAAGGUCUUUAUGCAAUUGCUGUAGUUUUAAGUUUCUCUAGGAUAGCUUAUAUUUUACCAGCAAAUGAAAGCUUUGGACCUCUGCAGAUAUCACUUGGAAGAACCAACAGAGGAUUGAGCAUCA
B6: ENSG00000092201:stop:overlap|stop_codon|ENSG00000092201|stop_codon|NA|stop_codon (ssRNA)
RNA: GGGAGUUCUACAGUCCGACGAUCUUCCCCGCGUGCCAGCCUUGGUCAUGCAUAGCAGCACCUCUCGCAGUCUCUUCCCGCCCUAGAAGAGGCAACAUCCUUCCCUCCUACUCCGUGGUCACGUCUUGCUGCCCUCCCCUGCCGCAACAGAGGAUUGAGCAUCA
B7: chr8:143915815:143915916:-|3pUTR|ENSG00000178209|msi1|FALSE|unique (ssRNA)
RNA: GGGAGUUCUACAGUCCGACGAUCGCCAGGUGCCUUGGAGGGUCCCAAGCUGGGCCCCAGCCCACCCUCCUGUCUUCCCAGGGUAGCCCGCCUGCCAGUCCUAGCUGCACAGGGCAGCUGGGCCCAACCCUGUCUGUAGAGGGCCAACAGAGGAUUGAGCAUCA
B8: chr1:17067933:17068034:-|3pUTR|ENSG00000117115|msi1|total|mutant (ssRNA)
RNA: GGGAGUUCUACAGUCCGACGAUCACAUAAGGACCCUGGCCUACCCUCCAGCCCAACAGCCAGUUCUGGGUCAGCUGCCAACUCCGGGGUGGUUUGAUUAUCCCAUUGAAAUUCACCAGUGCCUUUGCCAAAGACCCUCUCAUUCAACAGAGGAUUGAGCAUCA
B9: chr22:31279490:31279591:+|3pUTR|ENSG00000182541|msi1|FALSE|unique (ssRNA)
RNA: GGGAGUUCUACAGUCCGACGAUCAGCAGCUUGGGCUGGGAAGAGGUGGUGGCAGAGUCUCAAAGCUGAGAUGCUGAGAGAGAUAGCUCCCUGAGCUGGGCCAUCUGACUUCUACCUCCCAUGUUUGCUCUCCCAACUCAUUAGCAACAGAGGAUUGAGCAUCA
B10: chr1:193029531:193029688:-|CDS|ENSG00000116750|unk|total|mutant (ssRNA)
RNA: GGGAGUUCUACAGUCCGACGAUCUUGAUAUCUUCACUUUUAUAUUUUACCGGUAAUUAAUAAUGCUUGUGCUACUCAAGCCACCGUGAGUGUGUUACUGAACUGUACCCACCAGGAUGUCCAUUCCGGCGAGACAUUAUCAGACAACAGAGGAUUGAGCAUCA
B11: ENSG00000099250:stop:overlap|stop_codon|ENSG00000099250|stop_codon|NA|stop_codon (ssRNA)
RNA: GGGAGUUCUACAGUCCGACGAUCCAAUUCACGGAGAAAUGUGGUCAUCUGGAAAAGGAGUCUGCUCCCUGGAUGCGAAUCUGUAGCCUGGAUUCUGGAAGGCGAUGCUGAUUUAGGAGGUGGAGUGAAUGGAGAAUUGAAAAGCAACAGAGGAUUGAGCAUCA
B12: chr12:10081268:10081413:-|three_prime_utr|ENSG00000150048|control|control|control (ssRNA)
RNA: GGGAGUUCUACAGUCCGACGAUCUCAGUACUACCAGCUCUCCAAUACUGGUCAAGACACCAUUUCUCAAAUGGAAGAAAGAUUAGGAAAUACGUCCCAAGAGUUGCAAUCUCUUCAAGUCCAGAAUAUAAAGCUUGCAGGAAGCAACAGAGGAUUGAGCAUCA
B13: chr15:63774837:63774950:-|CDS|ENSG00000103657|unk|total|mutant (ssRNA)
RNA: GGGAGUUCUACAGUCCGACGAUCGUAACAACAUUUCUUAAAGGAGUCACUAUUCCUAAUUCUGGGGCAGACACUUCCGGUCGCCGAUCCGCUUCUGAGUUGCUGCUUGGUUUGGCAGCUCAACGAGGCUCAUUGCGAUAUCUUCAACAGAGGAUUGAGCAUCA
B14: ENSG00000086827:stop:overlap|stop_codon|ENSG00000086827|stop_codon|NA|stop_codon (ssRNA)
RNA: GGGAGUUCUACAGUCCGACGAUCUAAUUCGUGCCUUGUUUCAGAACACAGAAAGAAGAGCAGCUGCCCUUGCUAAAAUUAAAUAGCUCCAUCUUCUUAAGAAAGCUAUGUCUUGAAUAUGUGGAUUCUUCCCUUGGCAUAAUUCAACAGAGGAUUGAGCAUCA
B15: chr10:27397735:27399240:-|CDS|ENSG00000182077|control|control|control (ssRNA)
RNA: GGGAGUUCUACAGUCCGACGAUCUCUUCUAGGCUACCCAGUGUUACAAAGUGCAAUUUCAACAAUAAUAGGGGUGUGUGUUUUAGCUGCAGCGAAAGCAUACAUCUUCAGAACAUUUUUUAAGAUUAUGUUUCUUGUUAUGAUCAACAGAGGAUUGAGCAUCA
B16: ENSG00000124766:be:win_3751|3pUTR|ENSG00000124766|bound_else_gene|NA|bound_elsewhere_windowed (ssRNA)
RNA: GGGAGUUCUACAGUCCGACGAUCUUGUACAUUUAAGUCUGUAUUAUAAUAAGCAAAAAGAUUGUGUGUAUGUAUGUUUAAUAUAACAUGACAGGCACUAGGACGUCUGCCUUUUUAAGGCAGUUCCGUUAAGGGUUUUUGUUUCAACAGAGGAUUGAGCAUCA
B17: chr13:45957189:45957298:-|CDS|ENSG00000123200|unk|total|mutant (ssRNA)
RNA: GGGAGUUCUACAGUCCGACGAUCUGUUUUUGUUUUCUUCAAACCGGGCACCAUAAAACAAGCUUACACGAGUGCUCCAAUGGCCGACAAUGAAUUACUUCGAUUGAGUCUUCGGUUAUUUAAGCGGAAGACUACUUGCCAUGCCAACAGAGGAUUGAGCAUCA
B18: chrX:130230552:130230660:-|CDS|ENSG00000056277|unk|total|mutant (ssRNA)
RNA: GGGAGUUCUACAGUCCGACGAUCAUCAGAACGUCCAUGUGAUGAAGACAAGACUGAUUCAGAGACAGGAAAGUUGAUCAUGUCCGUCAAUGAGUUUUAUUAUGGAAGGCAUGAAGGAGUCACUGAGAAAGAGCCAAAGACUUACAACAGAGGAUUGAGCAUCA
B19: ENSG00000107863:be:win_2551|CDS|ENSG00000107863|bound_else_gene|NA|bound_elsewhere_windowed (ssRNA)
RNA: GGGAGUUCUACAGUCCGACGAUCUUAAUUCGCCGUCAGCUCUCACAUGACCACGAAUCUGUUGGCCCUCCUAGCCUGGAUGCUCAGCCCAACUCAAAGACAGAAAGAUCAAAAUCAUAUGAUGAGGGUCUGGAUGAUUACAGACAACAGAGGAUUGAGCAUCA
B20: chr20:57651677:57651767:-|3pUTR|ENSG00000124225|msi1_unk|FALSE|overlapping (ssRNA)
RNA: GGGAGUUCUACAGUCCGACGAUCGUUGAGCUGUGUCUUGAAGGCAAAAGAAAAAAAAUUUCUACAGUAGUCUUUCUUGUUUCUAGUUGAGCUGCGUGCGUGAAUGCUUAUUUUCUUUUGUUUAUGAUAAUUUCACUUAACUUUCAACAGAGGAUUGAGCAUCA
B21: ENSG00000124766:be:win_3701|3pUTR|ENSG00000124766|bound_else_gene|NA|bound_elsewhere_windowed (ssRNA)
RNA: GGGAGUUCUACAGUCCGACGAUCUCAGGUUUAUAGCUGUUGUGUUUAAAAAUUGAAAAAAGUGGAAAACAUCUUUGUACAUUUAAGUCUGUAUUAUAAUAAGCAAAAAGAUUGUGUGUAUGUAUGUUUAAUAUAACAUGACAGCAACAGAGGAUUGAGCAUCA
B22: chr4:1716041:1716142:-|3pUTR|ENSG00000168936|msi1|total|mutant (ssRNA)
RNA: GGGAGUUCUACAGUCCGACGAUCAGGCUUCCCCGAGCGCUCAGCAGGUGAAGGCAGCAGGGGCCAUGGCCGGGAGCCAGGCCCCGCUUUGAACUGAGUUUCAAGGGCUGCCAAAGAGGGGCAGUGGGUUGGGGUUGUUUUUACCAACAGAGGAUUGAGCAUCA

Biological target: T1, UNK ZnF1-6 (called full-length)
Assay: nsRBNS (natural sequence RNA bind-n-seq); RBNS binding buffer (assumed for nsRBNS): 25 mM Tris pH 7.5, 150 mM KCl, 3 mM MgCl2, 0.01% Triton X-100, 500 ug/ml BSA, 20 U/ml SUPERase-In, 4 C; UNK is unkempt and MSI1 is Musashi-1; names of the RNAs are library labels; protein concentration not given here; high values mean tight binding

Row | Binder | binding signal [enrichment R]
1 | B1 | 0.704
2 | B2 | 0.446
3 | B3 | 1.28
4 | B4 | 0.697
5 | B5 | 0.473
6 | B6 | 0.859
7 | B7 | 1.03
8 | B8 | 0.749
9 | B9 | 0.852
10 | B10 | 0.805
11 | B11 | 0.76
12 | B12 | 0.413
13 | B13 | 0.574
14 | B14 | 1.49
15 | B15 | 0.38
16 | B16 | 0.359
17 | B17 | 0.325
18 | B18 | 0.608
19 | B19 | 0.436
20 | B20 | 1.22
21 | B21 | 0.65
22 | B22 | 0.696

— PMC12136788
